Records with an inconclusive call do not appear. Values without a mark were called inactive. Activity calls are given as the source filed them. Unless noted, the call rests on the fitted dose curve.
On the % scale 0 is the no-effect control and ±100 the full control effect.

A short description of one experiment: qHTS assay to identify small molecule agonists of H2AX (AID 1224845; active means well fitted activation curve with a large enough effect in the signal ratio in the repeat runs, not every such curve was filed as active; the % refers to the signal ratio; further: potency means the concentration at half of the fitted maximal effect). The note with it: CHO-K1 phospho-H2AX Ser139 HTRF, 3 h; series mostly up to 154 µM; activation (H2AX phosphorylation): at the top concentration. The procedure, abridged:
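Phospho-H2AX Ser139 measured by HTRF (ex 320 nm; em 665 and 620 nm) after 24 hr antibody incubation. Compounds, 15 concentrations, 0.76% DMSO, were applied to CHO-K1 cells for 3hr at 37C before lysis.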
Regarding `Cc1cc2c(OCC(CNC(C)(C)C)OC(=O)c3ccccc3)cccc2[nH]1` (stereo not drawn), the “activation (H2AX phosphorylation)” value is 1.3% [at 70.9 µM].

For the compound `CCC1(CO)COCOC1`, the “activation (H2AX phosphorylation)” value is -0.015%.

Consider `CC(C)(C)C(=O)C(=O)O`, for which the “activation (H2AX phosphorylation)” value is 1.1%.

With `CCCCOc1ccc(OCCCN2CCOCC2)cc1`, the “activation (H2AX phosphorylation)” value is -4.06% [at 70.9 µM].

Consider `Clc1cc(Cl)nc(Cl)n1`, for which the “activation (H2AX phosphorylation)” value was -0.275%.

`CCCCCCCCOc1ccc(C(=O)O)cc1`: the “activation (H2AX phosphorylation)” value was 2.29%.

Consider `CCOC(=O)/C=C/C(=O)OCC`, for which the “activation (H2AX phosphorylation)” value was -2.51%.

For `CCCCCCCC/C=C\CCCCCCCCO`, the “activation (H2AX phosphorylation)” value is -2.5%.

For `CC(C)COCC(CN(Cc1ccccc1)c1ccccc1)N1CCCC1` (stereo not drawn), the Potency was 49.2 µM (active).

For `C=CC(=O)[O-].C=CC(=O)[O-].[Zn+2]`, the “activation (H2AX phosphorylation)” value was 0.116%.

Turning to `C=C1CCC2CC1C2(C)C` (stereo not drawn), the “activation (H2AX phosphorylation)” value was -3.07%.

For `O=C(O)c1cccc(-c2noc(-c3ccccc3F)n2)c1`, the “activation (H2AX phosphorylation)” value was -3.88% [at 70.9 µM].

Turning to `O=c1[nH]c2ccc(Cl)cc2o1`, the “activation (H2AX phosphorylation)” value was 0.258%.

In the case of `CCc1ccccc1`, the “activation (H2AX phosphorylation)” value is -0.0457%.

With `C[C@@H]1CN(CCCn2c3ccccc3c3ccccc32)C[C@H](C)N1`, the “activation (H2AX phosphorylation)” value was 0.645% [at 70.9 µM].

As to `C[C@]1(Cn2ccnn2)[C@H](C(=O)O)N2C(=O)C[C@H]2S1(=O)=O`, the “activation (H2AX phosphorylation)” value is 0.614% [at 70.9 µM].

With `O=C(/C=C/c1ccccc1)OCCc1ccccc1`, the “activation (H2AX phosphorylation)” value is -3.54%.

Consider `Cc1ccc(C(C)(C)O)cc1`, for which the “activation (H2AX phosphorylation)” value is -0.0235%.

`CCCCN(CCN(CCCC)C(=O)N1CCOCC1)C(=O)N1CCOCC1`: the “activation (H2AX phosphorylation)” value was 5.39% [at 70.9 µM].

Take `CC1CC(OC(=O)C(O)c2ccccc2)CC(C)(C)N1C` (stereo not drawn): the “activation (H2AX phosphorylation)” value is 0.0098% [at 70.9 µM].

In the case of `OCCN1CCN(CCCN2c3ccccc3Sc3ccc(Cl)cc32)CC1`, the “activation (H2AX phosphorylation)” value is 11.4% [at 70.9 µM].

As to `CCCCCC[C@@H](O)C/C=C\CCCCCCCC(=O)OCC(O)CO` (stereo partly drawn), the “activation (H2AX phosphorylation)” value was -2.82%.

Another experiment can be described thus: qHTS assay to identify small molecule agonists of the hypoxia (HIF-1) signaling pathway (AID 1224846; active means well fitted activation curve with a large enough effect in the signal ratio in the repeat runs, not every such curve was filed as active; the % refers to the signal ratio). The note with it: HRE-bla ME-180 cells, beta-lactamase ratio, 17 h; series mostly up to 76.8 µM; activation: at the top concentration. The procedure, abridged: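 Hypoxia-pathway activation was scored as increased beta-lactamase from an HRE-controlled reporter in ME-180 cells; plated at 2,000 cells per well with 0.5% dialyzed FBS, they were exposed 17 hrs to compounds and then given CCF4-AM.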
In general terms: qHTS replaces the single test concentration by a dilution series.
For `Oc1cccc(Nc2ccccc2)c1`, the “activation” value was -0.343%.

For the compound `Cc1cc2c(OCC(CNC(C)(C)C)OC(=O)c3ccccc3)cccc2[nH]1` (stereo not drawn), the “activation” value was 0.613% [at 35.5 µM].

As to `CCC1(CO)COCOC1`, the “activation” value was -0.999%.

In the case of `CC(C)(C)C(=O)C(=O)O`, the “activation” value was 0.0679%.

Take `CN1CCCC(n2nc(Cc3ccc(Cl)cc3)c3ccccc3c2=O)CC1` (stereo not drawn): the “activation” value is 0.853% [at 35.5 µM].

In the case of `C(=C\c1ccccc1)/c1ccccc1`, the “activation” value is 0.187%.

For `O=C1NCCN1CCO`, the “activation” value was -0.612%.

Turning to `CCCCCCCCOc1ccc(C(=O)O)cc1`, the “activation” value was 6.35%.

Turning to `CCOC(=O)c1ccc(I)cc1`, the “activation” value was -0.529%.

In the case of `c1csc(SSc2cccs2)c1`, the “activation” value was 2.45%.

With `O=C1c2ccccc2C(=O)c2c(O)c(O)cc(O)c21`, the “activation” value was -0.628%.

`CCOC(=O)/C=C/C(=O)OCC`: the “activation” value is -0.0703%.

Consider `CCCCCCCC/C=C\CCCCCCCCO`, for which the “activation” value was 0.161%.

For `O=C1Cc2cc(Cl)ccc2N1`, the “activation” value is -0.427% [at 35.5 µM].

As for `C=CC(=O)[O-].C=CC(=O)[O-].[Zn+2]`, the “activation” value is 0.21%.

In the case of `Nc1nnc(-c2ccc([N+](=O)[O-])o2)o1`, the “activation” value was 0.869%.

`C=C1CCC2CC1C2(C)C` (stereo not drawn): the “activation” value was 0.0834%.

With `O=C(O)c1cccc(-c2noc(-c3ccccc3F)n2)c1`, the “activation” value was -0.628% [at 35.5 µM].

Take `CC(=O)OCCN(CCOC(C)=O)c1ccc(N=Nc2ccc([N+](=O)[O-])cc2C#N)cc1`: the “activation” value was 0.666%.

As for `O=c1[nH]c2ccc(Cl)cc2o1`, the “activation” value is 1.62%.

For the compound `CCc1ccccc1`, the “activation” value is -1.44%.

On to `CCC(C)COC(C)=O` (stereo not drawn), for which the “activation” value is -0.609%.

As to `C=C(C)[C@@H]1CCC2=CCC[C@@H](C)[C@]2(C)C1`, the “activation” value is -0.227%.

Regarding `O=C(Cn1ccnc1[N+](=O)[O-])NCCO`, the “activation” value was -1.11% [at 35.5 µM].

Consider `C[C@@H]1CN(CCCn2c3ccccc3c3ccccc32)C[C@H](C)N1`, for which the “activation” value is 1.78% [at 35.5 µM].

`C[C@]1(Cn2ccnn2)[C@H](C(=O)O)N2C(=O)C[C@H]2S1(=O)=O`: the “activation” value is -1.34% [at 35.5 µM].

As to `O=C(/C=C/c1ccccc1)OCCc1ccccc1`, the “activation” value is -0.854%.

For the compound `CCCCN1CCCC1C(=O)Nc1c(C)cc(C)cc1C` (stereo not drawn), the “activation” value was 0.214% [at 35.5 µM].

Regarding `Cc1ccc(C(C)(C)O)cc1`, the “activation” value is -0.565%.

As to `CCCCN(CCCC)C(C(N)=O)c1ccc(OC)cc1` (stereo not drawn), the “activation” value was 0.237% [at 35.5 µM].

Regarding `CCCCN(CCN(CCCC)C(=O)N1CCOCC1)C(=O)N1CCOCC1`, the “activation” value is -1.33% [at 35.5 µM].

As to `CCCCCC[C@@H](O)C/C=C\CCCCCCCC(=O)OCC(O)CO` (stereo partly drawn), the “activation” value was 3.87%.

Another experiment can be described thus: qHTS assay to identify small molecule agonists of H2AX - cell viability counter screen (AID 1224847). Further: nearly all actives have a fitted effect of over 30% in size. Further: potency means the concentration at half of the fitted maximal effect. On activity change, negative = cytotoxicity: top concentration of the series differs between compounds. The note with it: CHO-K1 viability, CellTiter-Glo luminescence, 3 h; series mostly up to 154 µM; activity change, negative = cytotoxicity: at the top concentration. An outline of the steps: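 Wild-type CHO-K1 cells (10% FBS medium) were plated overnight at 37C, exposed to compounds at 15 concentrations for 3 hr at 37C (0.76% DMSO final), and viability was read as CellTiter-Glo luminescence after 30 min at room temperature.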
For the compound `Cc1cc2c(OCC(CNC(C)(C)C)OC(=O)c3ccccc3)cccc2[nH]1` (stereo not drawn), the “activity change, negative = cytotoxicity” value is -2.67% [at 70.9 µM].

For the compound `CCC1(CO)COCOC1`, the “activity change, negative = cytotoxicity” value was 0.354%.

As for `CC(C)(C)C(=O)C(=O)O`, the “activity change, negative = cytotoxicity” value is -2.06%.

For `CCCCOc1ccc(OCCCN2CCOCC2)cc1`, the “activity change, negative = cytotoxicity” value was -6.33% [at 70.9 µM].

Consider `O=[N+]([O-])c1cc(C2CCCCC2)c(O)c([N+](=O)[O-])c1`, for which the Potency was 11.3 µM (active).

In the case of `CN1CCCC(n2nc(Cc3ccc(Cl)cc3)c3ccccc3c2=O)CC1` (stereo not drawn), the “activity change, negative = cytotoxicity” value is 4.31% [at 70.9 µM].

As for `C(=C\c1ccccc1)/c1ccccc1`, the “activity change, negative = cytotoxicity” value is -0.802%.

For the compound `Clc1cc(Cl)nc(Cl)n1`, the “activity change, negative = cytotoxicity” value is -1.14%.

For the compound `O=C1NCCN1CCO`, the “activity change, negative = cytotoxicity” value is -3.25%.

As for `CCCCCCCCOc1ccc(C(=O)O)cc1`, the “activity change, negative = cytotoxicity” value is 0.498%.

Turning to `Oc1c(I)cc(I)c2cccnc12`, the “activity change, negative = cytotoxicity” value was 8.46% [at 70.9 µM].

For the compound `CCOC(=O)c1ccc(I)cc1`, the “activity change, negative = cytotoxicity” value was -5.27%.

Consider `Cc1cc(O)ccc1O`, for which the Potency was 51 µM (active).

As for `CCOC(=O)/C=C/C(=O)OCC`, the “activity change, negative = cytotoxicity” value was 1.73%.

For the compound `CCCCCCCC/C=C\CCCCCCCCO`, the “activity change, negative = cytotoxicity” value is 2.6%.

For the compound `O=C1Cc2cc(Cl)ccc2N1`, the “activity change, negative = cytotoxicity” value was -0.362% [at 70.9 µM].

For `C=CC(=O)[O-].C=CC(=O)[O-].[Zn+2]`, the “activity change, negative = cytotoxicity” value was 7.68%.

On to `C=C1CCC2CC1C2(C)C` (stereo not drawn), for which the “activity change, negative = cytotoxicity” value is -0.977%.

`CC(=O)OCCN(CCOC(C)=O)c1ccc(N=Nc2ccc([N+](=O)[O-])cc2C#N)cc1`: the Potency is 50.5 µM (active).

Regarding `O=c1[nH]c2ccc(Cl)cc2o1`, the “activity change, negative = cytotoxicity” value is 0.447%.

As for `CCc1ccccc1`, the “activity change, negative = cytotoxicity” value was -0.882%.

Regarding `C=C(C)[C@@H]1CCC2=CCC[C@@H](C)[C@]2(C)C1`, the “activity change, negative = cytotoxicity” value is -4.79%.

For `C[C@]1(Cn2ccnn2)[C@H](C(=O)O)N2C(=O)C[C@H]2S1(=O)=O`, the “activity change, negative = cytotoxicity” value was 1.38% [at 70.9 µM].

Regarding `O=C(/C=C/c1ccccc1)OCCc1ccccc1`, the “activity change, negative = cytotoxicity” value was 1.67%.

Turning to `Cc1ccc(C(C)(C)O)cc1`, the “activity change, negative = cytotoxicity” value was 6.53%.

As to `CCCCN(CCCC)C(C(N)=O)c1ccc(OC)cc1` (stereo not drawn), the “activity change, negative = cytotoxicity” value is 5.8% [at 70.9 µM].

For the compound `CCCCN(CCN(CCCC)C(=O)N1CCOCC1)C(=O)N1CCOCC1`, the “activity change, negative = cytotoxicity” value is 0.656% [at 70.9 µM].

For the compound `CC1CC(OC(=O)C(O)c2ccccc2)CC(C)(C)N1C` (stereo not drawn), the “activity change, negative = cytotoxicity” value is 0.754% [at 70.9 µM].

As for `CCCCCC[C@@H](O)C/C=C\CCCCCCCC(=O)OCC(O)CO` (stereo partly drawn), the “activity change, negative = cytotoxicity” value is 5.98%.

Source of the values: PubChem BioAssay (Tox21).
